Screen size: about 38,000 compounds; about 1,200 (3.2%) showed an effect of 50% or more. The median lay at about -58%. Only a selection was taken, and strong results are over-represented in it overall.
system: Plasmodium falciparum; assay: Calibr Malaria Delayed Death Assay SOP; assay type: functional, organism-based; parameters: scale not given: in the data most compounds retested in dose-response had high values; settings: concentration 4.99e-06 (unit not given; other assays of the set use mol/L)

SMILES	Percent Effect [%]
O=C(c1ccon1)N1CCN(c2ccncc2Cl)CC1	-22.81
CC(NCc1cnc(C2CCC2)s1)c1ccccc1-n1cccn1 (centres undefined)	-47.47
O=C1NCCCC[C@@H]1NC(=O)C1(N2CCCCC2)Cc2ccccc2C1	-107.8
CCn1cc(CN2CCCC(c3[nH]ncc3-c3ccc(C)cc3)C2)cn1 (centres undefined)	60.35
O=C(CCCNC(=O)C1CCCO1)Nc1ccc(Cl)cc1 (centres undefined)	-38.58
O=C(NCC1(O)CCSC1)c1cccc(-n2cccn2)c1 (centres undefined)	-128.5
CCN(CC)CCCNCC1CCOC(C)(C)C1 (centres undefined)	-55.61
COc1cccc(CNc2nnc(C(C)(C)C)o2)c1OC	-115.2
COC(=O)NCCC(=O)NCC1(c2cccc(Cl)c2)CC1	-27.72
CCCC(NC(=O)c1ccc(C)cc1C)c1nnn[nH]1 (centres undefined)	-70.8
O=C(Nc1cccc(OCc2ccc(F)cc2)c1)C1COCCO1 (centres undefined)	-50.82
Cc1nn(CC(=O)NCC2(C(N)=O)CCOCC2)c(C)c1Cl	-63.22
NC(=O)N1C[C@H](NC(=O)c2cscn2)[C@@H]2OCCC[C@@H]21	-29.66
COc1cc(OC)cc(-c2noc(C(N)CCSC)n2)c1 (centres undefined)	-32.31
O=C(Cn1cnnn1)NC(c1ccccc1)c1ccc2c(c1)CCCO2 (centres undefined)	-75.22
NC(=O)c1nc(-c2cccc(Cl)c2)oc1N	-143.3
Clc1ccc(N2CCN(CCCN3CCCCC3)CC2)nc1	68.33
Cc1ccc(C(=O)N2CC[C@]3(C[C@@H](OCc4ccccn4)CO3)C2)nc1.O=C(O)C(F)(F)F.O=C(O)C(F)(F)F	-9.931
CC(=O)N1CCC(=O)N(C2CCCC2)Cc2ccccc21	-73.21
COc1cc(N2C[C@H]3CCC[C@@H](CN(C)C4CC4)[C@H]3C2)ncn1.O=C(O)C(F)(F)F	-80.87
Cc1cc(C)cc(CN2C[C@H]3COC[C@H](N4CCN(C)CC4)[C@H]3C2)c1.O=C(O)C(F)(F)F.O=C(O)C(F)(F)F.O=C(O)C(F)(F)F	93.63
c1ccc(CCCN2CC(n3cccn3)C2)cc1	-65.67
Cc1cc(C(=O)NCc2cccnc2N2CCCC(O)C2)c(C)o1 (centres undefined)	-87.63
O=S(=O)(Cc1c(F)cccc1Cl)NCCCN1CCCCCC1	47.99
O=c1[nH]c(NC2CCCC2)nc2nccc(-c3cccs3)c12	55.34

SMILES	Percent Effect [%]
O=S(=O)(Nc1ccc2c(c1)OCCO2)N1CCCCC1	-170
CC(C)Oc1cc(N2C[C@H](C3CC3)[C@@H](N)C2)nc(N)n1	-219.2
Cn1cc(C2CC(=O)NC23CCN(C(=O)C2CC=CC2)CC3)cn1 (centres undefined)	-79.79
O=C1NCCCCC1Sc1ccccc1F (centres undefined)	-25.7
CCS(=O)(=O)N1CCC2(CCN(C(=O)c3cccs3)CC2)CC1	-4.516
O=S(=O)(c1ccc(F)cc1F)N1CCCCC1c1nnc2n1CCCC2 (centres undefined)	-68.7
CCc1cnc(CN(C(C)=O)C2CCN(CCc3ccccn3)C2)o1 (centres undefined)	-120.8
Cc1cc(CN2CCN(Cc3cc(C#N)ccc3F)CC2)no1	-43.24
Cc1ccnc(NC(=O)CCNC(=O)c2ccccc2Cl)c1	-154.4
CS(=O)(=O)NC[C@H]1Cn2c(-c3ccc(Cl)cc3)cnc2CO1	56.68
O=C(CN1CCCC1Cn1cncn1)NCC1(c2ccccc2)CC1 (centres undefined)	-28.68
CCOc1ccc2ccccc2c1CNCC1CCS(=O)(=O)C1.Cl (centres undefined)	73.94
Cc1cccc(C2CCCN2S(=O)(=O)N(C)C)n1 (centres undefined)	-47.51
CC(C)n1nnnc1-c1ccc(NC(=O)N(C)CCN(C)C)cc1F	-66.24
CC(C)(C)c1nccc(N2CCN(C3CCS(=O)(=O)C3)CC2)n1 (centres undefined)	-36.45
CC1CCN(C(=O)CN(Cc2ccco2)C2CC2)CC1	-121
c1cc(-c2n[nH]cc2-c2ccnc(N3CCCC3)n2)ccn1	80.23
COC[C@@H]1CCC[C@@]12CN(C(=O)C1CCOCC1)CCO2	-66.15
CC(Cn1cccn1)NC(=O)NCc1ccnc(OC2CCCC2)c1 (centres undefined)	-91.81
CC(C)Nc1ncccc1C(=O)NCc1ncc[nH]1	-116.1
O=C(O)C(F)(F)F.O=C(O)C(F)(F)F.O=C1CO[C@@H]2CN(Cc3cccs3)C[C@H]2N1Cc1cccnc1	-34.75
CCSc1ncc(CN2CCC(O)(CN3CCOCC3)C(C)(C)C2)cn1 (centres undefined)	16.41
COCCn1ccnc1C1CCCN(c2ncnc3c2CCC3)C1 (centres undefined)	-114.3
Cc1cc(=O)[nH]c(=O)n1COCc1ccccc1	-164.1
COc1ccccc1OCCC(=O)NC1CCc2nc(C)cn2C1 (centres undefined)	-82.15

SMILES	Percent Effect [%]
CNc1cc(-c2cccc(CN)c2)c2cc[nH]c2n1	-44.1
COc1ccc(C(O)CN2CC(n3nc(C)cc3C)C2)cc1 (centres undefined)	47.1
Fc1cnc(N2CCCC3(CCN(Cc4ccoc4)C3)C2)nc1.O=C(O)C(F)(F)F.O=C(O)C(F)(F)F (centres undefined)	72.25
CCc1cc(NCCc2cc(F)cc(F)c2)n2nccc2n1	-125.8
OC(CNC1CCOCC1)c1cccc(OCc2ccccc2)c1 (centres undefined)	51.28
COc1cccc(CCC(=O)Nc2cnc3c(c2)c(C)nn3C)c1OC	-140.4
Cc1ccc2c(c1)C(N(C)C)CC21CCN(CCO)CC1.O=C(O)C(F)(F)F.O=C(O)C(F)(F)F (centres undefined)	74.01
OCCNc1nc(Nc2ccccc2)c2nccnc2n1	-38.96
COCC(=O)N1CCC2(CCN(c3cnn(C)c3)C2=O)C1 (centres undefined)	-59.68
CO[C@H]1CCN(Cc2c(C)noc2C)[C@@H]2CN(Cc3cccnc3)C[C@H]12.O=C(O)C(F)(F)F.O=C(O)C(F)(F)F.O=C(O)C(F)(F)F	-19.09
COCCN1C[C@@H]2[C@@H](OC)CCN(Cc3cccs3)[C@@H]2C1.O=C(O)C(F)(F)F.O=C(O)C(F)(F)F	66.16
Cc1csc(C2(NC(=O)CCNC(=O)C(C)(C)C)CCCC2)n1	-41.74
CN1CC=C(CCN(C)C(=O)CCc2ccccc2)CC1	19.5
COC1COC2(CCN(C(=O)c3ccc4ccccc4c3)CC2)C1 (centres undefined)	-205.6
Cc1cc(CN(C)c2nc(-c3ccccn3)nc3c2CCNCC3)n[nH]1	68.42
COc1ccc(CNc2c(C)cnc3c2c(=O)n(C)c(=O)n3C)cc1	-41.96
CCN(C)CC1CCN(c2ncc(Br)cn2)C1 (centres undefined)	-58.14
COCCN1CCN(CC(O)c2ccc(C(F)(F)F)cc2)CC1 (centres undefined)	6.899
COc1cc2c(cc1CN1C[C@@H](CN3CCOCC3)[C@@H](CO)C1)CCC2	19.43
CCN(CC1CN(Cc2c(C)noc2C)CCO1)c1cccnn1 (centres undefined)	-53.53
O=C(NCc1ccc(Cl)cc1Cl)NCC1(O)CCSC1 (centres undefined)	0.496
O=C(c1ccoc1)N1CC[C@H]2C[C@@H](c3ccncn3)O[C@@H]2C1	-72.56
O=C(c1ccccc1)N1CC[C@H]2C[C@H](c3nnc(C4CC4)o3)O[C@@H]2C1	-87.6
CCc1nc(CN2CCCC(N(C)Cc3nc(C)c(C)o3)C2)no1 (centres undefined)	-5.85
Cc1noc(C)c1CN1CC[C@H]2OCC[C@@]2(C(=O)N2CCOCC2)C1.O=C(O)C(F)(F)F	-52.8

SMILES	Percent Effect [%]
CC(C)CNC(=O)c1cccc(Oc2ccc3nncn3n2)c1	-53.64
CC(NC1(CNC(=O)OC(C)(C)C)CCOCC1)c1ccccc1 (centres undefined)	-63.28
CC(NC(=O)N1CCN(c2cccs2)CC1)c1ccncc1 (centres undefined)	-36.24
O=C(C1CC2(CCNCC2)CN1)N1CCN(c2cccc(Cl)c2Cl)CC1 (centres undefined)	78.29
COc1cc(CNC(C)Cn2ccnc2)cc2c1OCO2.Cl (centres undefined)	-50.32
CCCS(=O)(=O)N1C[C@H]2C[C@H](C(=O)Nc3cccnc3)[C@@H](C1)O2	-54.27
COCCC(=O)N1CCC2(CCN(Cc3ccc(C)cc3)CC2)C1.O=C(O)C(F)(F)F	-50.1
COc1cc(NC(=O)NCC2CCCO2)cc(OC)c1 (centres undefined)	-111.7
CC(=O)Nc1cccc(CN2CCCC2C(=O)Nc2nccs2)c1 (centres undefined)	-76.05
Cn1c(N2CCOCC2)nc2cc(C(=O)N3CC(O)CO3)ccc21 (centres undefined)	-166.7
Cn1cc(CC(=O)N2CCC(Nc3cccnn3)CC2)c2ccccc21	-27.56
CCCC1SCCN1C(=O)c1ccc(-n2ncc(C#N)c2N)cc1 (centres undefined)	-3.634
COCCN(Cc1ccoc1)S(=O)(=O)c1cccc(C(F)(F)F)c1	-154.4
Cc1ncc2c(n1)CN(CC(=O)Nc1cc(C)on1)CC2	-14.27
O=C(O)C(F)(F)F.O=C(c1cccc(F)c1)N1CCC2(CC1)CN(c1ccccn1)CCO2	-103.6
Cc1ccc(-c2nc(CN3CCCC3Cn3cncn3)co2)cc1 (centres undefined)	-9.69
Cc1nc(C2CCCNC2)cc(N(C)CCc2cn[nH]c2)n1 (centres undefined)	-154.6
COc1nn(C)c2c1CCCN(C(=O)c1cscn1)C2	-85.03
CC(C)CC(NCc1ccsc1)c1ccccn1 (centres undefined)	58.77
COc1ccc(-n2ccc(C(=O)NCCN3CCCCC3C)n2)cc1 (centres undefined)	-78.7
NC(=O)c1cnc2n1CCN(C(=O)c1cccc(Cn3cccn3)c1)C2	-26.24
CN(CC1(CO)CCC1)C(=O)c1cc(COc2ccccc2F)[nH]n1	-88.13
CNc1oc(-c2cc(S(=O)(=O)N3CCCC3)c(C)o2)nc1C#N	-60.45
CCCC(=O)N1CCC2(CC1)CC(NC(C)=O)c1ccccc1O2 (centres undefined)	-58.82
